{"source": "PubChem BioAssay (NCI)", "note": "The panel holds about 83,000 compounds, 20% with a hit somewhere; the sample as a whole holds those more often.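 Note: values are percent growth. 100 is the growth of untreated cells, values between 100 and 0 indicate rising inhibition; between -100 and 0 indicates cell death.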 Values without a mark were called inactive. Calls of active or inactive are those of the source. How the source made its calls: active means growth percent below 10; inactive means the rest.", "data": [{"test_system": "MDA-MB-468 breast", "assay": "NCI-60 one-dose screen, 48 h (100 = growth as untreated, 0 = no growth, -100 = all killed)", "details": "10 µM unless noted", "values": [{"smiles": "O=C(CCCCCCN1CC(=O)N2[C@@H](c3cccc(Br)c3)c3[nH]c4ccccc4c3C[C@H]2C1=O)NO", "growth": "28.1%"}, {"smiles": "CC(C)c1ccc(Nc2ccc3c(OCCCN4CCN(C)CC4)cccc3n2)cc1", "growth": "66%"}, {"smiles": "O=C/C=C/c1ccc([N+](=O)[O-])cc1", "growth": "108%"}, {"smiles": "Cc1ccc(-c2c(Br)c(OC(=O)CO[C@@H]3C[C@H](C)CC[C@H]3C(C)C)c(-c3ccc(C)cc3C)c(Br)c2OC(=O)CO[C@H]2C[C@@H](C)CC[C@@H]2C(C)C)c(C)c1", "growth": "34.5%"}, {"smiles": "COC(=O)CCCCCCN=Cc1c(O)c(O)c(C(C)C)c2cc(C)c(-c3c(C)cc4c(C(C)C)c(O)c(O)c(C=NCCCCCCC(=O)OC)c4c3O)c(O)c12", "growth": "47.1%"}, {"smiles": "COc1cnc2c(c1)C(=O)c1c-2n(CCCn2ccnc2)c(=O)c2cc(Cl)ccc12", "growth": "-11.2% (active)"}, {"smiles": "COc1ccc(-c2cn(Cc3cc4ccccc4s3)nn2)cc1OCCN1CCCCC1", "growth": "63.8%"}, {"smiles": "O=C(c1ccccc1)c1ccco1", "growth": "118%"}, {"smiles": "N#CN1CC[C@H](C(=O)Nc2ncc(-c3ccccc3)s2)C1", "growth": "-49.9% (active)"}, {"smiles": "COC(=O)[C@H]1Cc2c([nH]c3ccccc23)[C@H](c2ccc3c(c2)OCO3)N1", "growth": "102%"}, {"smiles": "N#CC1=C(N)Oc2ccc3ccccc3c2C1c1ccccc1Cl", "note": "(centres undefined)", "growth": "31.1%"}, {"smiles": "CC1(O)CCCCCC1", "growth": "100%"}, {"smiles": "CCOC(=O)c1ccc(N2NC(=O)/C(=C/c3ccc([N+](=O)[O-])o3)C2=O)cc1", "growth": "106%"}, {"smiles": "CCOC(=O)C1C(=O)C=C(c2cnccn2)CC1c1ccc(OC)c(OC)c1", "note": "(centres undefined)", "growth": "108%"}]}]}
